5HT1a antag = 5-HT1a (human) receptor antagonism; AID 612; inhibition, % at 10 µM; 62,000 compounds, 0.68% hits; CHO 5-HT1a Ga15 NFAT-bla reporter, antagonist mode;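 active = inhibition above the mean of all tested compounds plus 3 SD, cut at about 43% in these data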;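 note: receptor stimulated by 5-CT agonist at 100 nM near EC80; beta-lactamase reporter measured by ratiometric fluorescence of a cleavable substrate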
HTR1A agonist = agonists of human 5-HT1a serotonin receptor | P08908 | CHO 5-HT1a Ga15 NFAT-bla reporter, FRET ratio; 0% basal, 100% maximal reference agonist | activation, % at 10 µM | 65,000 compounds, 0.56% hits | AID 567;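 active = activation above the screen-wide mean activation plus 3 SD, cut at about 19% in these data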;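 note: 0% = DMSO wells and 100% = 5-CT at EC100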
HTR1E antagonist = blocks the human 5-HT1E serotonin receptor. inhibition, % at 6 µM. P28566. 65,000 compounds, 0.99% hits. CHO 5-HT1E Ga15 NFAT-bla reporter, FRET, antagonist;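 active = inhibition above a set limit, the mean inhibition across every tested compound plus 3 SD, cut at about 29% in these data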;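 note: signal is the 460 over 535 nm emission ratio of beta-lactamase substrate; 0% = agonist plus DMSO wells and 100% = wells without agonist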
HER2 expr 66K = inhibitors of human Her2 kinase expression; P04626; 65,000 compounds, 0.69% hits; SKBR-3 HER2 protein level, AlphaScreen, 18-24 h; stronger effect = lower value; HER2 level % of control, % at 10 µM;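 active = HER2 level under 5% of the carrier-only control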;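 note: 100% = DMSO carrier and 0% = 500 nM PU-H71 HSP90 inhibitor; lower value means stronger loss of Her2 protein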
Target sequence (P04626 whole entry, looked up): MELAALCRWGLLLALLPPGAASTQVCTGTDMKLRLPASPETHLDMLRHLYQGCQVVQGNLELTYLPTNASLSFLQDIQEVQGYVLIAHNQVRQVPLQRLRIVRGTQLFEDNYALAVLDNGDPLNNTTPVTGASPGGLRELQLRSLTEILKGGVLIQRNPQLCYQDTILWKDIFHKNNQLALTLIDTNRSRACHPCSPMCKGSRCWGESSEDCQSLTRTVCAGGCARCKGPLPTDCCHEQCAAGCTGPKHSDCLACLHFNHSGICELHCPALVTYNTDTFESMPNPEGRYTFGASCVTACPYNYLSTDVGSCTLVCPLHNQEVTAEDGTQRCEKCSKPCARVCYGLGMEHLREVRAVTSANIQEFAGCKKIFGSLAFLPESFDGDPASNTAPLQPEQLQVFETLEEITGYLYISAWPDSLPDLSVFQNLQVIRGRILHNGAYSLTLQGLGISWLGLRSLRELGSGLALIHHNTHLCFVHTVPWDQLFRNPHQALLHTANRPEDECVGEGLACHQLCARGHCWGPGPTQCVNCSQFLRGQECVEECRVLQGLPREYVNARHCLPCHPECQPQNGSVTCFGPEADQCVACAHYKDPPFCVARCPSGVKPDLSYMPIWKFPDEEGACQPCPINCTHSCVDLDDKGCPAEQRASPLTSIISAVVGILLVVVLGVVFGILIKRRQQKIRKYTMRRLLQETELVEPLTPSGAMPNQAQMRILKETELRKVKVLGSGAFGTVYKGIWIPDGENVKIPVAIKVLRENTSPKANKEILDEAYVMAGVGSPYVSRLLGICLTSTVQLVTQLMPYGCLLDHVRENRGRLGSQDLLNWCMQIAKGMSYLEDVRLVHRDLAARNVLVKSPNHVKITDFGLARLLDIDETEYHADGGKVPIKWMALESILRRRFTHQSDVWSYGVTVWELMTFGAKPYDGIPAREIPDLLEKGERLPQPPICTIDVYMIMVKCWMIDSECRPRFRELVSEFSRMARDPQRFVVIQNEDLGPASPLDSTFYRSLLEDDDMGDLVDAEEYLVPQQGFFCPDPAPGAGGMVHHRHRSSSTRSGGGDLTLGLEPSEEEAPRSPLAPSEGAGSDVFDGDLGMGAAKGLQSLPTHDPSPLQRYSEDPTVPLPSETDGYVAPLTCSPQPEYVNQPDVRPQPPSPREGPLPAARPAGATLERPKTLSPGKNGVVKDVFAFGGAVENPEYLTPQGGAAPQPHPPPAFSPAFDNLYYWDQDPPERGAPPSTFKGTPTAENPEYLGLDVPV
5HT1E ag = agonists of human 5-HT1E serotonin receptor; AID 574; activation, % at 6 µM; P28566; 65,000 compounds, 0.69% hits; CHO 5-HT1E Ga15 NFAT-bla reporter, FRET; 0% DMSO wells, 100% control agonist wells;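 active = activation above a set limit, the screen-wide mean activation plus 3 SD, cut at about 8.5% in these data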;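 note: 100% = positive control agonist at 1 µM giving full maximal response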
* marks the source's active call; other numbers are inactive results; . = no result given. Compounds with a hit are over-represented: about 3% of the library has one in this group of screens.

SMILES | 5HT1a antag | HTR1A agonist | HTR1E antagonist | HER2 expr 66K | 5HT1E ag
O=C(Oc1ccccc1)c1c(Cl)cccc1P(=O)(O)O | . | -3.2 | -2.8 | 97.6 | -0.7
O=C(Nc1nc2ccccc2n1Cc1ccccc1)c1ccco1 | 59.5* | -1.6 | -7.0 | 85.8 | -0.4
CCn1c(=NC(=O)c2ccc(N3C(=O)CCC3=O)cc2)sc2c(OC)ccc(OC)c21 | 12.2 | 0.8 | 30.7* | 94.8 | 2.1
CCOC(=O)N1CCN(CC(O)c2ccc3cc[nH]c3c2)CC1 (configuration not stated) | 2.5 | 0.8 | 1.7 | 100.2 | -0.9
CCOC(=O)c1cc2c(N)c(C(=O)c3cc(C#N)c(SC)nc3C)sc2nc1C | -12.2 | 0.5 | 2.9 | 46.1 | 1.7
COC(=O)c1ccccc1NC(=O)C1CCN(C(=O)c2cc(OC)c(OC)c(OC)c2)CC1 | -4.0 | 0.2 | -2.6 | 111.3 | -0.9
COc1ccc(C2(O)CCN(C(=O)Cc3cccnc3)CC2)cc1 | -12.6 | 1.5 | 7.5 | . | 0.1
CCn1nc(C(=O)OCc2c(C)noc2C)c2ccccc2c1=O | 11.4 | -1.0 | 29.5* | 103.2 | -0.4
COc1ccc(NC(=O)Cn2nnc(C(N)=O)c2N)c(OC)c1 | 8.3 | -0.2 | -3.0 | 38.9 | 0.5
COc1ccc(N(CC(=O)NC2CCCC2)C(=O)Cn2nnc(-c3ccc(C)cc3)n2)cc1OC | 5.9 | -1.3 | 6.2 | 105.4 | 54.4*
CCNc1nc(CC)nc2c1oc1ccccc12 | 4.1 | 0.5 | 28.7* | 141.3 | -0.7
COc1cc(C2C(C#N)=C(C)NC3=C2C(=O)c2ccccc23)cc(OC)c1OC (configuration not stated) | 63.1* | -4.3 | 82.3* | 26.9 | 1.0
O=C1CN(C(=O)c2ccc(Br)o2)C(c2ccccc2)c2cc(Br)ccc2N1 (configuration not stated) | -6.4 | 1.3 | 4.4 | 40.9 | 0.7
CCn1c(SCc2ccc(C(=O)OC)o2)nc2sc3c(c2c1=O)CCCC3 | 6.5 | -1.8 | -10.7 | 87.0 | 9.3*
CCOC(=O)CC(Nc1nc(N2CCOCC2)nc(N2CCOCC2)n1)c1ccccc1Cl (configuration not stated) | 10.0 | -0.6 | 0.1 | 71.4 | 0.1
O=C(N1CCN(c2ccccn2)CC1)N1c2ccccc2Sc2ccccc21 | 47.9* | -0.2 | 37.4* | 66.6 | -0.5
Cc1ccc(CC2CC(=O)N(c3ccc(Cl)cn3)C2=O)cc1 (configuration not stated) | -4.4 | -1.5 | -9.2 | 132.0 | -0.1
COc1cccc(CNc2nc3ccccc3n2CCN2CCCCC2)c1OC | 42.6* | -2.0 | 3.5 | 87.4 | 0.8
Cn1c(C(=O)NCCCN2CCN(c3ccccc3F)CC2)cc2c(=O)[nH]c3ccccc3c21 | 74.8* | 17.5 | 4.3 | 66.9 | 24.6*
Nc1nonc1-c1nc2ccccc2n1CC(=O)NC1CCCC1 | 25.4 | -0.8 | -8.6 | 105.0 | -0.8
CN=Cc1sc2ccccc2c1O | 2.7 | 1.4 | 5.8 | 102.9 | 0.9
C/C(=N\O)C(=O)C(CN1CCCCC1)CN1CCCCC1 | 7.3 | -1.6 | 12.1 | -12.3* | 1.6
N#Cc1c(-c2cccs2)cc(-c2ccccn2)nc1N | 5.0 | 5.7 | 42.7* | 71.1 | 2.1
CCOC(=O)c1c(C)c(-c2ccccc2)n(CC(=O)N2CCCC2)c1C | 1.8 | 0.5 | 3.8 | 88.9 | 1.4
Cc1cc(NC(=O)CSc2nc(-c3cccs3)cc(C(F)(F)F)n2)no1 | 20.8 | -2.3 | 59.3* | 66.8 | -0.1
SMILES | 5HT1a antag | HTR1A agonist | HTR1E antagonist | HER2 expr 66K | 5HT1E ag
CCOCCCn1c(=S)[nH]c2cc(C(=O)NCCOC)ccc2c1=O | 2.2 | 1.0 | 1.4 | 57.3 | 16.2*
OC(COc1ccc2c(c1)CCC2)CN1CCN(c2ccccc2F)CC1 (configuration not stated) | 44.1* | 0.8 | -7.2 | 94.9 | 0.7
CCOc1ccc(-c2[nH]ncc2-c2ccc(OC)c(OC)c2)c(O)c1 | 18.2 | 0.0 | 27.2 | 46.0 | 0.1
COc1cccc(NC(=O)CSc2ncnc3c2oc2ccccc23)c1 | 6.0 | 2.3 | 31.2* | 91.0 | -1.0
CCN(CC)c1nc(N2CCOCC2)c(C#N)c2c1CN(C)CC2 | . | 1.7 | 4.7 | 118.7 | 51.5*
COc1cccc(-n2c(SCC(=O)NCCC3=CCCCC3)nc3n[nH]c(C)c3c2=N)c1 | -12.9 | 0.2 | -8.1 | 71.4 | 1.4
CCCc1nc2ccccc2c2nc(N)nn12 | -4.9 | -3.4 | 34.2* | 102.2 | 0.8
CCn1c(=O)cc(SCC(=O)NCCCN2CCN(c3ccccc3F)CC2)c2ccccc21 | 68.6* | 7.7 | -11.3 | 97.4 | 1.2
Cc1cc(NC(=O)C2CC2)ncc1NC(=O)C12CC3CC(CC(C3)C1)C2 | 3.0 | -1.1 | 5.7 | 103.3 | -0.1
CN1CCN(c2nc(N3CCN(c4ccccc4)CC3)ncc2F)CC1 | 11.2 | -0.6 | 9.5 | 89.9 | 35.2*
O=C1CN(C(=O)c2ccccc2F)c2ccccc2N1 | -7.5 | -1.6 | 1.1 | 100.8 | -0.5
C=CCn1c(SCc2nc3ccccc3c(=O)[nH]2)nnc1-c1cc2cc(Cl)ccc2o1 | -1.4 | 3.0 | 2.1 | 3.3* | 0.2
CCCNC(=O)c1c(N)n(-c2cccc(OC)c2)c2nc3ccccc3nc12 | -25.9 | 41.7* | -11.2 | 47.7 | 8.7*
CCOc1ccccc1NS(=O)(=O)c1ccc(Br)s1 | -7.9 | -0.8 | -2.6 | 103.6 | -0.2
CCCCCCn1c(C(C)NC(=O)c2ccco2)nc2ccccc21 (configuration not stated) | 36.6 | -2.5 | 2.7 | 67.9 | 1.4
N#CC1=C(N)Oc2cc(O)ccc2C1c1ccncc1 (configuration not stated) | -48.8 | 0.1 | -9.4 | 82.2 | -0.3
Cc1nc(SCC(=O)N2CCC(C(N)=O)CC2)n[nH]1 | 2.8 | -0.8 | 1.4 | 127.5 | -1.5
Cn1nnnc1Sc1ncnc2scc(-c3ccccc3)c12 | 32.0 | -0.8 | 28.1 | 0.6* | 0.2
Brc1ccccc1-c1nnc(CSc2nncn2-c2ccccc2)o1 | -13.9 | 171.1* | -5.0 | 104.0 | -0.3
COc1cc(CN2CCN(c3cccc(C)c3C)CC2)cc(OC)c1O | -1.9 | -2.2 | 5.0 | 121.9 | 57.0*
CCOC(=O)CSc1nnc([C@H](Cc2ccccc2)NC(=O)OC(C)(C)C)o1 | -17.2 | -0.2 | -9.4 | 78.7 | 0.4
CCN(c1ccccc1)c1cc(C)nc2ncnn12 | 5.2 | 1.7 | -18.5 | 103.2 | 0.8
CCCn1c(NCc2ccco2)nc2ccccc21 | 4.3 | -2.9 | -8.5 | 108.9 | 0.0
COc1ccc(-n2c3c(cc(C(=O)Nc4ccc5c(c4)C(=O)NC5=O)c2=O)C(=O)CCC3)cc1 | -10.0 | 0.7 | 0.0 | 90.9 | 0.1
CC(CN1CCCCC1)OC(=O)c1cc2ccccc2o1 (configuration not stated) | -9.7 | 45.7* | -0.4 | 93.7 | 1.6
COc1ccccc1-c1n[nH]c(=S)n1-c1ccccc1 | 5.4 | -1.4 | -5.6 | 88.7 | -0.7
COc1ccccc1NC(=O)CN(c1ccc(C)cc1)S(=O)(=O)c1c(C)n[nH]c1C | 63.1* | -1.9 | 13.8 | 85.2 | -0.8
CC(C)(C)OC(=O)N[C@@H](Cc1ccccc1)c1nnc(S(=O)(=O)Cc2cccc(F)c2)o1 | 67.3* | -2.5 | 45.9* | -16.4* | 1.1
Cn1cnc2c1c(=O)[nH]c(=O)n2C | . | 0.7 | -10.6 | -17.8* | -0.2

High-throughput results as filed in PubChem BioAssay.
